Results as given in the supplement of paper PMC10849652.
The full data set covers some 7,900 targets. This sample favours those with a hit. About 0.6% of all pairs of compound and target were hits.

Experiments:
Assay in all cases: log2 fold change, soluble protein after heating vs DMSO (PISA); higher = thermal stabilisation; K562 cells, 10 uM, 30 min; active = over 0.2 and 3.5 SD of the protein, either way, in both replicates (recomputed)
[1] = compound: CC[C@@H]1C(=O)N(C)c2cnc(Nc3ccc(C(=O)NC4CCN(C)CC4)cc3OC)nc2N1C1CCCC1
In short: (§1)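 For each measurement, 10 μM compound was applied for 30 min to K562 cells at 2×10^6 cells/mL. Aliquots were heated for 3 min across 48°C-58°C, pooled, and extracted in PBS with 0.5% NP-40 at 4°C; the supernatant after 21,000xg for 90 min was soluble protein. This was quantified by TMTpro 16plex LC-MS/MS with channel sums equalised, and thermal stability was reported relative to control samples from duplicates, on a log2 fold-change scale.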

volasertib = compound: CC[C@@H]1C(=O)N(C)c2cnc(Nc3ccc(C(=O)N[C@H]4CC[C@H](N5CCN(CC6CC6)CC5)CC4)cc3OC)nc2N1C(C)C [volasertib]
In short: as §1

[2] = compound: CC[C@H](C)N1C=C(C2=C(C=C(C=C21)C3=CN=C(C=C3)N4CCNCC4)C(=O)NCC5=C(C=C(NC5=O)C)C)C
In short: as §1

epoxomicin = compound: CC[C@H](C)[C@@H](C(=O)N[C@@H]([C@@H](C)O)C(=O)N[C@@H](CC(C)C)C(=O)[C@]1(CO1)C)NC(=O)[C@H]([C@@H](C)CC)N(C)C(=O)C [epoxomicin]
In short: as §1

[3] = compound: CCn1c(C(=O)N(C2CC2)C2CC2)cc2c3c(ncn3C)c(Nc3cc(C)n(C)n3)nc21
In short: as §1

[4] = compound: CCn1cc(-c2ccnc3[nH]c(-c4cccc(CN(C)C)c4)cc23)c(-c2ccc(NC(=O)N(C)C)cc2)n1
In short: as §1

[5] = compound: CN(C)CC(=O)Nc1ccc2[nH]c(=O)c3ccccc3c2c1
In short: as §1

rosiglitazone = compound: CN(CCOC1=CC=C(C=C1)C[C@H]2C(=O)NC(=O)S2)C3=CC=CC=N3 (racemic) [rosiglitazone]
In short: as §1

[6] = compound: CN1C2=C(C3=C1C(=O)N(N=C3)CC4=CC(=CC=C4)N)SC(=C2)S(=O)C
In short: as §1

[7] = compound: CN1CCC(CNc2ccc3ncc(-c4cccc(OC(F)(F)F)c4)n3n2)CC1
In short: as §1

saracatinib = compound: CN1CCN(CCOc2cc(OC3CCOCC3)c3c(Nc4c(Cl)ccc5c4OCO5)ncnc3c2)CC1 [saracatinib]
In short: as §1

sotrastaurin = compound: CN1CCN(c2nc(C3=C(c4c[nH]c5ccccc45)C(=O)NC3=O)c3ccccc3n2)CC1 [sotrastaurin]
In short: as §1

alvocidib = compound: CN1CC[C@H](c2c(O)cc(O)c3c(=O)cc(-c4ccccc4Cl)oc23)[C@H](O)C1 [alvocidib]
In short: as §1

Tubastatin A = compound: CN1CCc2c(c3ccccc3n2Cc2ccc(C(=O)NO)cc2)C1 [Tubastatin A]
In short: as §1

[8] = compound: CNC(=O)C1=CC=CC=C1NC2=NC(=NC=C2Cl)NC3=C(C=C(C=C3)N4CCOCC4)OC
In short: as §1

defactinib = compound: CNC(=O)c1ccc(Nc2ncc(C(F)(F)F)c(NCc3nccnc3N(C)S(C)(=O)=O)n2)cc1 [defactinib]
In short: as §1

rucaparib = compound: CNCc1ccc(-c2[nH]c3cc(F)cc4c3c2CCNC4=O)cc1 [rucaparib]
In short: as §1

[9] = compound: CNc1nc(-c2ccc3c(N)n[nH]c3c2)cc(N2C[C@@H](C(=O)NC3CCCCC3)CC[C@H]2C)n1
In short: as §1

encorafenib = compound: COC(=O)N[C@@H](C)CNc1nccc(-c2cn(C(C)C)nc2-c2cc(Cl)cc(NS(C)(=O)=O)c2F)n1 [encorafenib]
In short: as §1

[10] = compound: COC(=O)[C@H](CCSC)NC(=O)C1=C(C=C(C=C1)NC[C@H](CS)N)C2=CC=CC=C2
In short: as §1

Measured: log2 fold change

DCAF6 isoform 3 (UniProt Q58WW2)
inactive: [1] 0.077 | volasertib 0.05 | [2] -0.064 | epoxomicin 0.025 | [3] 0.013 | [4] -0.03 | [5] -0.035 | rosiglitazone 0.006 | [6] 0.006 | [7] 0.004 | saracatinib 0.093 | sotrastaurin 0.001 | alvocidib 0.001 | Tubastatin A -0.05 | [8] -0.027 | defactinib -0.012 | rucaparib -0.028 | [9] -0.051 | encorafenib 0 | [10] 0.034

DHCR24 (UniProt Q15392)
active: volasertib 1.21
inactive: [1] 0.769 | [2] 0.104 | epoxomicin -0.056 | [3] -0.1 | [4] 0.06 | [5] 0.236 | rosiglitazone 0 | [6] -0.094 | [7] 0.525 | saracatinib 0.761 | sotrastaurin 0.567 | alvocidib 0.002 | Tubastatin A 0.338 | [8] -0.094 | defactinib -0.017 | rucaparib 0.561 | [9] 0.117 | encorafenib 0.001 | [10] 0.01

CUTA isoform 2 (UniProt O60888)
Chain of UniProt O60888 (O60888 whole entry, looked up): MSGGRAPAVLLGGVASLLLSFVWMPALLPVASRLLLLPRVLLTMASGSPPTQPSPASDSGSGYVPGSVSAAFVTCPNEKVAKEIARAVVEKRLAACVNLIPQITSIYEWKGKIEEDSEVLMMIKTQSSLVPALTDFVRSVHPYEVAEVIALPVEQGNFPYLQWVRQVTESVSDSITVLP
inactive: [1] 0.063 | volasertib -0.057 | [2] -0.033 | epoxomicin 0.125 | [3] 0.03 | [4] -0.109 | [5] 0.175 | rosiglitazone -0.13 | [6] 0.164 | [7] -0.027 | saracatinib 0.202 | sotrastaurin 0.097 | alvocidib -0.158 | Tubastatin A 0.049 | [8] 0.003 | defactinib -0.027 | rucaparib -0.035 | [9] 0.034 | encorafenib -0.002 | [10] 0.122

DDX39A (UniProt O00148)
Chain of UniProt O00148 (O00148 whole entry, looked up): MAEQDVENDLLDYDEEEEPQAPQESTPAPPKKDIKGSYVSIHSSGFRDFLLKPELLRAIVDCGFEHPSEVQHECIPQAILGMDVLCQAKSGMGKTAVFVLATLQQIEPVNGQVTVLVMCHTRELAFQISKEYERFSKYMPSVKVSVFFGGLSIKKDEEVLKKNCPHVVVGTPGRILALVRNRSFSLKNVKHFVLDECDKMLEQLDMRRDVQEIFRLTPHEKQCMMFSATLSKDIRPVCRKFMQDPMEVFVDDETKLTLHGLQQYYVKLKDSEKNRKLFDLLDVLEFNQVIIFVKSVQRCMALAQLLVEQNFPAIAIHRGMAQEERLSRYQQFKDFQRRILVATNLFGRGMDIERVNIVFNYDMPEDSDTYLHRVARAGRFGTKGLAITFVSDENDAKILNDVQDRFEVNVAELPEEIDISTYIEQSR
inactive: [1] 0.037 | volasertib -0.104 | [2] 0.034 | epoxomicin -0.096 | [3] -0.037 | [4] -0.123 | [5] -0.002 | rosiglitazone 0.018 | [6] 0.038 | [7] -0.016 | saracatinib 0.018 | sotrastaurin -0.149 | alvocidib -0.061 | Tubastatin A 0.007 | [8] -0.143 | defactinib -0.213 | rucaparib 0.111 | [9] -0.041 | encorafenib -0.016 | [10] -0.032

EED, A0A5F9ZI63
inactive: [1] -0.052 | volasertib -0.055 | [2] -0.159 | epoxomicin -0.032 | [3] -0.001 | [4] 0.068 | [5] -0.099 | rosiglitazone 0.054 | [6] 0.045 | [7] 0.209 | saracatinib 0.008 | sotrastaurin -0.065 | alvocidib 0.037 | Tubastatin A -0.041 | [8] -0.057 | defactinib -0.04 | rucaparib 0.125 | [9] -0.052 | encorafenib 0.025 | [10] -0.05

DCTN1 isoform 4 (UniProt Q14203)
Chain of UniProt Q14203 (Q14203 whole entry, looked up): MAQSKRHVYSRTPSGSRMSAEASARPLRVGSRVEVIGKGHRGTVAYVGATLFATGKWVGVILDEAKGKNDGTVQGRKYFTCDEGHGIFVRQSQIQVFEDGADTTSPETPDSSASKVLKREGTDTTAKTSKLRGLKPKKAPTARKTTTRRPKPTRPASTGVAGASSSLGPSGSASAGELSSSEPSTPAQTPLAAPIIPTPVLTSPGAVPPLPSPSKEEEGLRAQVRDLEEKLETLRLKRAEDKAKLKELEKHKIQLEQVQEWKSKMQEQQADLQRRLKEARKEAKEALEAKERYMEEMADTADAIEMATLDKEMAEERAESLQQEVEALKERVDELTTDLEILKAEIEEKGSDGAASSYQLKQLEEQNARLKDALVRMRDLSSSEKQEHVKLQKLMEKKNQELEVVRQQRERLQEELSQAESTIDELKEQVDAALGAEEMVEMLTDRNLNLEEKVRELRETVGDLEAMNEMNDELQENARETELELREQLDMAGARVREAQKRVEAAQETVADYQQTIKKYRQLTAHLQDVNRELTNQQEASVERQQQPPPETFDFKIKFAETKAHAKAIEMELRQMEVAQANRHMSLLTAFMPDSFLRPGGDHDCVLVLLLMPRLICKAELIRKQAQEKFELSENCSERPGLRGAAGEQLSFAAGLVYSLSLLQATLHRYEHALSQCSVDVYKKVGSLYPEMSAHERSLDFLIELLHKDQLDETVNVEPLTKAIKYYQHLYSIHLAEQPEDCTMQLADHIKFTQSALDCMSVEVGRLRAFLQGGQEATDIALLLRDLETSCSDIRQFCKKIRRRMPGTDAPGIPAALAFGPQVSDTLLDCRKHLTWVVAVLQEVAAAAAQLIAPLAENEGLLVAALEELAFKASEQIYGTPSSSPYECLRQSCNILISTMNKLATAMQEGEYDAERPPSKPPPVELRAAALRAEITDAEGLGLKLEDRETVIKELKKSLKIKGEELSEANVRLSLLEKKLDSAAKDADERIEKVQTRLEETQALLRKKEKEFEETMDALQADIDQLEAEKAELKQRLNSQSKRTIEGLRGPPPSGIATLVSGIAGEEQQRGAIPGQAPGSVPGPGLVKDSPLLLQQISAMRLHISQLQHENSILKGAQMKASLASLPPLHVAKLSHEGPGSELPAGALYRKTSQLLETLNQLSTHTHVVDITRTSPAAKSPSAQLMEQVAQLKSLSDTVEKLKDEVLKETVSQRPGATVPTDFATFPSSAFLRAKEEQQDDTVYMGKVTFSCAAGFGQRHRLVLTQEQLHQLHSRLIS
inactive: [1] 0.01 | volasertib -0.1 | [2] 0.078 | epoxomicin 0.02 | [3] -0.157 | [4] -0.024 | [5] 0.052 | rosiglitazone 0.086 | [6] 0.149 | [7] -0.096 | saracatinib -0.126 | sotrastaurin -0.159 | alvocidib -0.083 | Tubastatin A 0.079 | [8] -0.056 | defactinib -0.037 | rucaparib 0.227 | [9] 0.074 | encorafenib 0.083 | [10] -0.068

DBN1 isoform 3 (UniProt Q16643)
Chain of UniProt Q16643 (Q16643 whole entry, looked up): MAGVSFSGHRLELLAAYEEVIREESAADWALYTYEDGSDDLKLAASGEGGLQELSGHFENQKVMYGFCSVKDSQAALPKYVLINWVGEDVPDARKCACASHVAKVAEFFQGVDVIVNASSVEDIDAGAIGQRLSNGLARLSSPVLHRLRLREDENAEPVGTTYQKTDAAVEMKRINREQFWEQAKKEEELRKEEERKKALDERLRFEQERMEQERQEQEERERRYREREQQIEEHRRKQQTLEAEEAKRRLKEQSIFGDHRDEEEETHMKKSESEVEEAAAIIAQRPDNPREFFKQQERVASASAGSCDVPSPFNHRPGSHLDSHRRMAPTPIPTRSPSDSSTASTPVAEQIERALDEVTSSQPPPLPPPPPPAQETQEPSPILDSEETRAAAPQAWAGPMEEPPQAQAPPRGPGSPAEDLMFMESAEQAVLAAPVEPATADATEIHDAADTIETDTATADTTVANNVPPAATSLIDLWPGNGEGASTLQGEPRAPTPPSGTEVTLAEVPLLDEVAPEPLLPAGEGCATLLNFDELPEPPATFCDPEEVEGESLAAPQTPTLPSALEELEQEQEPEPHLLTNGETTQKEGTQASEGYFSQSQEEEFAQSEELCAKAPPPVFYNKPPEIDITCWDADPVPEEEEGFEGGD
inactive: [1] 0.026 | volasertib -0.189 | [2] 0.089 | epoxomicin -0.014 | [3] 0.017 | [4] 0.087 | [5] -0.047 | rosiglitazone -0.021 | [6] 0.05 | [7] -0.011 | saracatinib 0.121 | sotrastaurin 0.001 | alvocidib -0.044 | Tubastatin A -0.094 | [8] -0.042 | defactinib -0.06 | rucaparib 0.041 | [9] -0.011 | encorafenib 0.097 | [10] -0.033

FAM122A (UniProt Q96E09)
Chain of UniProt Q96E09 (Q96E09 whole entry, looked up): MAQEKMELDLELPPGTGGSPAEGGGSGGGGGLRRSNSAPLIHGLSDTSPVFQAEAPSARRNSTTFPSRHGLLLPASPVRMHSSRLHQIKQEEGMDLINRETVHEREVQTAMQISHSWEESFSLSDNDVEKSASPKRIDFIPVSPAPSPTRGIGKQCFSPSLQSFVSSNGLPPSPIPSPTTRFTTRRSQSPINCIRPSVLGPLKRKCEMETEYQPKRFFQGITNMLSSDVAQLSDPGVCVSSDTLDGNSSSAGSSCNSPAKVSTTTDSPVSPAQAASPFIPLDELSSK
active: [4] -0.426 | [7] -0.699
inactive: [1] -0.042 | volasertib -0.054 | [2] 0.006 | epoxomicin -0.141 | [3] -0.029 | [5] -0.043 | rosiglitazone 0.064 | [6] -0.081 | saracatinib -0.005 | sotrastaurin -0.027 | alvocidib 0 | Tubastatin A 0.096 | [8] -0.09 | defactinib -0.018 | rucaparib 0.015 | [9] 0.017 | encorafenib -0.016 | [10] 0.056

ETNK1 (UniProt Q9HBU6)
inactive: [1] 0.021 | volasertib -0.24 | [2] 0.021 | epoxomicin 0.157 | [3] -0.03 | [4] 0.059 | [5] 0.121 | rosiglitazone 0 | [6] -0.14 | [7] 0.041 | saracatinib -0.037 | sotrastaurin -0.045 | alvocidib -0.028 | Tubastatin A 0.092 | [8] 0.053 | defactinib -0.001 | [9] -0.039 | encorafenib -0.007 | [10] -0.027
active: rucaparib 0.295

EXOC7 (UniProt Q9UPT5)
Chain of UniProt Q9UPT5 (Q9UPT5 whole entry, looked up): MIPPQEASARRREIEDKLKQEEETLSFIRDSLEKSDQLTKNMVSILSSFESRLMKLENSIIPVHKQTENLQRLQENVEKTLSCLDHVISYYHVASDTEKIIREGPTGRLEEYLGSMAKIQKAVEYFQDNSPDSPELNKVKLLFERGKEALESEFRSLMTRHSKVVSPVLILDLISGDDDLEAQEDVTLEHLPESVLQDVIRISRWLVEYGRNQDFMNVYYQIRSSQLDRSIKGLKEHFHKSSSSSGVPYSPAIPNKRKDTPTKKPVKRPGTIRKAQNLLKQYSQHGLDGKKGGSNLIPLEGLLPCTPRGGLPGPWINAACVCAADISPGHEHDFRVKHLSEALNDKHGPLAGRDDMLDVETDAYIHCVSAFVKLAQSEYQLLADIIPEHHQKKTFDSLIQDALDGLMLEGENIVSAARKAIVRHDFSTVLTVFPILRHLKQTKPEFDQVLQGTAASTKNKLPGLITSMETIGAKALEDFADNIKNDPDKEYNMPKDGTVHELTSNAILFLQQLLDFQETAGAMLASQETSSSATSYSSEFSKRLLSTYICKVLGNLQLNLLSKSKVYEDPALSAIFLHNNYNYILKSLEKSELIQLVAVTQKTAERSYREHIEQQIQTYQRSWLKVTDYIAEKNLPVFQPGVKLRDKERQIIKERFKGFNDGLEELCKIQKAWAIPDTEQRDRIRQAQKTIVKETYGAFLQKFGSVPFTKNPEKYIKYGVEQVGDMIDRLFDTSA
active: volasertib -0.619 | [7] -0.317
inactive: [1] -0.156 | [2] 0.09 | epoxomicin 0.048 | [3] -0.091 | [4] 0.015 | [5] 0.006 | rosiglitazone 0.048 | [6] 0.033 | saracatinib 0.024 | sotrastaurin -0.218 | alvocidib -0.039 | Tubastatin A 0.029 | [8] -0.04 | defactinib -0.06 | rucaparib -0.01 | [9] -0.077 | encorafenib 0.006 | [10] -0.047

DDX11 (UniProt Q96FC9)
Chain of UniProt Q96FC9 (Q96FC9 whole entry, looked up): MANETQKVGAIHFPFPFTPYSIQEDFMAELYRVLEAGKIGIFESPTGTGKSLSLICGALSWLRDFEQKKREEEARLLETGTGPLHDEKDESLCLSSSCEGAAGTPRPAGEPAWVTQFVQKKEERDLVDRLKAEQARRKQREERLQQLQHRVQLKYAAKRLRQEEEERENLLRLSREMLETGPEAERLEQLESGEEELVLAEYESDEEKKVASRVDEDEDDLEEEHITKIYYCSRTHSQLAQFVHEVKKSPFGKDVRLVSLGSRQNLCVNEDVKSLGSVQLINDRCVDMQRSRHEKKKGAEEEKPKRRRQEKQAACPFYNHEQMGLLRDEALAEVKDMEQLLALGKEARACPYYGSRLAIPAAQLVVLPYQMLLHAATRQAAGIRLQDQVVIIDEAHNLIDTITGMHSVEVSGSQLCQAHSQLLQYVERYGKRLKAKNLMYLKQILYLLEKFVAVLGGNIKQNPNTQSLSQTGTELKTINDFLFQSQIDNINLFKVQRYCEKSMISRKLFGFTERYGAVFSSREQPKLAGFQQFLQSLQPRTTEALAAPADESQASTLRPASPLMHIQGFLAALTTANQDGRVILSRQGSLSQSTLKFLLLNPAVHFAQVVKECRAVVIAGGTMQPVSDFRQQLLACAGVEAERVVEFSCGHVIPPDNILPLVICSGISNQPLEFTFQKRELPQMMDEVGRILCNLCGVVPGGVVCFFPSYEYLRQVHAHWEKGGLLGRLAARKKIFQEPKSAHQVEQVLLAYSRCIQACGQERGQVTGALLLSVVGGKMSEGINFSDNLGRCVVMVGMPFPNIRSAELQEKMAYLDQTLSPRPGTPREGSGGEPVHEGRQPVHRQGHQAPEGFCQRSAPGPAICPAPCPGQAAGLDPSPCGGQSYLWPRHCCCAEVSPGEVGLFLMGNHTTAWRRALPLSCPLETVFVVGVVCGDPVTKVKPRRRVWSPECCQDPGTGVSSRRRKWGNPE
inactive: volasertib -0.084 | [2] 0.128 | epoxomicin 0.099 | [3] -0.018 | [5] 0.098 | rosiglitazone 0.052 | [6] -0.04 | saracatinib -0.016 | sotrastaurin -0.248 | Tubastatin A -0.034 | [8] -0.035 | defactinib -0.052 | [9] -0.005 | [10] 0.118

DLK1 (UniProt P80370)
Chain of UniProt P80370 (P80370 whole entry, looked up): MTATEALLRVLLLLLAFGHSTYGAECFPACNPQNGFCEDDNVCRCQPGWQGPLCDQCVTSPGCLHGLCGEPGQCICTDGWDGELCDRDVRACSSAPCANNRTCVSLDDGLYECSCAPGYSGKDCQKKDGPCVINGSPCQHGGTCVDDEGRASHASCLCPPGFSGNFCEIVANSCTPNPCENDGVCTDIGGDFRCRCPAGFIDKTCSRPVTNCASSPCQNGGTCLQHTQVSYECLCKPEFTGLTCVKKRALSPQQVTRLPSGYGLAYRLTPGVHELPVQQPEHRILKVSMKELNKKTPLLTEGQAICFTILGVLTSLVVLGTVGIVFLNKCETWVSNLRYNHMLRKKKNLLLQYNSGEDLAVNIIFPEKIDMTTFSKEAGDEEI
inactive: epoxomicin 0.012 | [5] -0.016 | [6] 0.127 | saracatinib 0.021 | alvocidib 0.03 | defactinib -0.08 | rucaparib -0.023 | [9] -0.09 | encorafenib -0.032 | [10] 0.159
active: [1] 0.43
